Measured potencies and affinities stand elsewhere. Calls of active or inactive are those of the source. The rule behind the calls is not given here.
Assay: HEK293 cell cytotoxicity, dose response, cytotoxicity control, plate reader, cherry-picked samples (AID 743446)
Details: stronger effect = lower value; at 26 µM unless noted
For O=C(Nc1ccc2c(c1)OCCO2)c1ccc(Cl)cc1Cl, the max activity was -20.3% [at 3 µM] (inactive). With Cc1ccoc1C(=O)Nc1ccc2ccccc2c1 the max activity was -16.8% [at 0.1 µM] (inactive). With Cc1ccc(-c2csc(Nc3ccccn3)n2)cc1 the max activity was -11.1% (inactive). In the case of CC(C)Nc1ncnc2c1cnn2-c1ccc(Cl)cc1, the max activity is reported as 60.9% (inactive). In the case of Cc1cc(C)n2c(Nc3ccc4c(c3)OCCO4)c(-c3cc4ccccc4o3)nc2n1, the max activity is reported as 52.8% (inactive). For C[C@H](CO)N1C[C@H](C)[C@H](CN(C)C(=O)Nc2ccccc2)OCCCC[C@H](C)Oc2ccc(NC(=O)Nc3ccccc3)cc2C1=O, the max activity was 21.5% (inactive). With CC(C)c1ccc2c(c1)C(N1CCNCC1)Cc1ccc(F)cc1S2 (stereo not given) the max activity was -119% (inactive). In the case of Cc1cc(C(=O)COC(=O)c2ccccc2O)c(C)n1CC1CCCO1 (stereo not given), the max activity is reported as -7.06% [at 6 µM] (inactive). With C[C@@H]1CN([C@H](C)CO)C(=O)c2cc(NC(=O)Nc3cccc4ccccc34)ccc2O[C@@H]1CN(C)C(=O)Nc1ccccc1 the max activity was 29.1% [at 0.8 µM] (inactive). For Nc1ccc(-c2nc3ccc(N)cc3s2)cc1, the max activity was 53.7% (inactive). For Fc1ccc(-n2nnc(-c3cnc4ccccc4c3)n2)cc1, the max activity was 26.8% [at 1.6 µM] (inactive). In the case of CC[C@H](CO)Oc1cc(NCc2ccc(Cl)c(Cl)c2)c2ncn(C(C)C)c2c1, the max activity is reported as 27.3% [at 0.05 µM] (inactive). With COc1ccccc1CN(C)C[C@@H]1OCc2cnnn2CCCC(=O)N([C@H](C)CO)C[C@H]1C the max activity was 11% [at 0.38 µM] (inactive). In the case of COCCCNc1ccn2nc(-c3ccccc3)cc2n1, the max activity is reported as 42.6% [at 12 µM] (inactive). With COc1ccc(NC(=O)N(C)C[C@@H]2OCCCC[C@H](C)Oc3ccc(NC(=O)C4CCCCC4)cc3C(=O)N([C@H](C)CO)C[C@@H]2C)cc1 the max activity was 11.8% (inactive). For O=C(NCCc1ccccc1)c1ccc2c(c1)OCCO2, the max activity was 15.3% [at 0.195 µM] (inactive). For C[C@@H]1CN([C@@H](C)CO)C(=O)c2cccc(NC(=O)c3ccc(-c4nccs4)cc3)c2O[C@@H]1CN(C)C(=O)Nc1ccc(C(F)(F)F)cc1, the max activity was -9.8% (inactive). For Cc1ccc(NC(=O)c2ncn(CC(=O)NCc3ccc4[nH]ccc4c3)n2)cc1C, the max activity was 8.88% (inactive). With Cc1ccc(C)c(S(=O)(=O)N(C(=O)c2ccncc2)c2ccc(OC(=O)c3ccncc3)cc2)c1 the max activity was 13.7% (inactive). For Clc1ccc(-n2ncc3c(N4CCCC4)ncnc32)cc1, the max activity was 13.4% (inactive). For CC(C)N(C(=O)Nc1ccc2nsnc2c1)C(C)C, the max activity was 12.5% (inactive). For CSc1nnc(NC(=O)c2ccc3c(c2)OCO3)s1, the max activity was -9.38% [at 12 µM] (inactive). In the case of CCOC(=O)c1cn2nc(N3CCCC3)ccc2n1, the max activity is reported as -7.31% [at 6 µM] (inactive). For O=C(Nc1ccc(N2CCN(C(=O)c3ccc(Cl)cc3)CC2)cc1)c1cc2ccccc2o1, the max activity was 21.1% [at 0.05 µM] (inactive). For C[C@@H]1CN([C@H](C)CO)C(=O)c2c(c3ccccc3n2C)-c2ccccc2CO[C@@H]1CN(C)S(=O)(=O)c1ccc(C(F)(F)F)cc1, the max activity was -8.56% (inactive). In the case of Cc1ccnc(N2C(=O)c3ccccc3C2Nc2ccc3c(c2)OCCO3)c1 (stereo not given), the max activity is reported as 25.2% [at 0.05 µM] (inactive). In the case of Cc1cc(C(=O)COC(=O)C2CC2)c(C)n1-c1ccc(F)cc1, the max activity is reported as 9.72% [at 12 µM] (inactive). For C[C@H](CO)N1C[C@H](C)[C@H](CN(C)Cc2ccccc2)Oc2c(NS(=O)(=O)c3cn(C)cn3)cccc2C1=O, the max activity was 13% [at 1.6 µM] (inactive). In the case of CCOc1ccc(-c2cnc3ccccc3n2)cc1, the max activity is reported as 16.5% [at 0.38 µM] (inactive). For Cc1ccc(S(=O)(=O)N2CCCCC2)cc1NC(=O)c1ccc2c(=O)n3c(nc2c1)CCCCC3, the max activity was 45.8% [at 6 µM] (inactive). For O=C(O)c1cccc(-c2noc(-c3cccc(Cl)c3)n2)c1, the max activity was 9.55% (inactive). For Cc1ccc2nc(-c3ccccc3)nn2c1, the max activity was 68.6% [at 3 µM] (inactive). In the case of CCCOc1ccc(F)cc1-c1cc(C(=O)Nc2cc(OC)c(OC)c(OC)c2)[nH]n1, the max activity is reported as 9.95% [at 3 µM] (inactive). With O=C(CCc1nnc(CCCCc2ccccc2)o1)N1CCCC(O)C1 (stereo not given) the max activity was -17.7% [at 0.1 µM] (inactive). With COCCn1c(C)cc(C(=O)CSc2nnnn2C2CCCC2)c1C the max activity was 21% (inactive).

Source: PubChem BioAssay AID743446 (Broad Institute, 2014)
